Inconclusive results are not listed. Activity calls are given as the source filed them. Calls follow the shape of the dose curve; as a rule, active = well fitted cell-killing curve with a large enough effect; inconclusive = small, poorly fitted or top-dose-only effect, or effect the other way; inactive = no such curve, though single readings can be large or run the other way.
Assay: Quantitative High-Throughput drug screen in 47 multiple myeloma cell lines against the NCATS MIPE library collection: H1112_PLB cell viability assay (AID 1918967; also: nearly all actives have a fitted effect of over 30% in size)
Details: H1112 myeloma cells viability, ATP luminescence, 48 h; series mostly up to 45.8 µM; viability: at the top concentration
How it was run: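 Relative luminescence from CellTiter-Glo served as the viability signal, referenced to DMSO-treated (100%) and cell-free medium (0%) controls. Treatment lasted 48 hours at 37C with 500 cells per well.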
Potency is read from the fitted curve at half-maximal effect.

SMILES | Potency | viability
Cc1cc(CS(=O)(=O)c2ccccc2)cc(OCc2ccc(CN3CCC[C@H]3CO)cc2)c1 | 16.6 µM (active) | 
CC(C)(F)C[C@H](N[C@@H](c1ccc(-c2ccc(S(C)(=O)=O)cc2)cc1)C(F)(F)F)C(=O)NC1(C#N)CC1 |  | 106% (inactive)
C=C1[C@H](n2cnc3c(=O)[nH]c(N)nc32)C[C@H](O)[C@H]1CO | 11.8 µM (active) | 
C[C@]12CC[C@@H]3c4ccc(O)cc4CC[C@H]3[C@H]1[C@@H](O)[C@@H](O)[C@H]2O |  | 110% (inactive)
Cc1nc(NC(=O)N2CCC[C@@H]2C(N)=O)sc1-c1csc(C(C)(C)C)n1 | 2.09 µM (active) | 
OC(c1cc(C(F)(F)F)nc2c(C(F)(F)F)cccc12)C1CCCCN1 (configuration not stated) | 20.9 µM (active) | 
COc1cc2c(cc1OC)CC(=O)N(CCCN(C)C[C@H]1Cc3cc(OC)c(OC)cc31)CC2 | 3.72 µM (active) | 
Oc1cc(O)cc(C=Cc2ccc(O)c(O)c2)c1 | 13.2 µM (active) | 
CC(C)n1c(C=C[C@H](O)C[C@H](O)CC(=O)O)c(-c2ccc(F)cc2)c2ccccc21 | 16.6 µM (active) | 
CCC[C@@H](NC(=O)[C@@H]1[C@H]2CCC[C@@H]2CN1C(=O)[C@@H](NC(=O)[C@@H](NC(=O)c1cnccn1)C1CCCCC1)C(C)(C)C)C(=O)C(=O)NC1CC1 | 18.7 µM (active) | 
O=C(NC[C@H](O)CO)c1ccncc1Nc1ccc(I)cc1F | 13.2 µM (active) | 
Cc1ccc(NC(=O)Nc2cc(C(F)(F)F)ccc2F)cc1Nc1ccc2c(c1)NC(=O)C2=Cc1ccc[nH]1 | 11.8 µM (active) | 
CO[C@H]1C=CO[C@@]2(C)Oc3c(C)c(O)c4c(O)c(c(C=NN5CCN(C)CC5)c(O)c4c3C2=O)NC(=O)C(C)=CC=C[C@H](C)[C@H](O)[C@@H](C)[C@@H](O)[C@@H](C)[C@H](OC(C)=O)[C@H]1C |  | 99.9% [at 15.3 µM] (inactive)
CCC(=C(CC)c1ccc(O)cc1)c1ccc(O)cc1 | 18.7 µM (active) | 
C[C@@H]1CC=CC=CC=CC=C[C@@H](O[C@@H]2O[C@H](C)[C@@H](O)[C@H](N)[C@H]2O)C[C@@H]2O[C@](O)(C[C@@H](O)C[C@@H]3O[C@@H]3C=CC(=O)O1)C[C@H](O)[C@@H]2C(=O)O | 16.6 µM (active) | 
NC[C@H]1O[C@H](O[C@@H]2[C@@H](O)[C@@H](O[C@H]3O[C@H](CO)[C@@H](O)[C@H](N)[C@@H]3O)[C@H](N)C[C@@H]2N)[C@H](O)[C@@H](O)[C@H]1O |  | 90.7% (inactive)
CC1(COc2ccc3c(c2)ncn3-c2ccc3cccc(N4CCC(N)CC4)c3n2)COC1 | 0.0083 µM (active) | 
